# Source: PubChem BioAssay
# GLP-1R agonist: agonists of human GLP-1 receptor; Potency, µM (highest dose often 45.6 µM), for inactives: at the highest dose activation, hits mostly activators; actives 0.007% (n = 380,000); HEK293 GLP-1R CRE-luciferase, luminescence, 4-6 h; cells express a hypersensitive GLP-1R form; note: % of control where 0% means no effect
# Target sequence (P43220 whole entry, looked up): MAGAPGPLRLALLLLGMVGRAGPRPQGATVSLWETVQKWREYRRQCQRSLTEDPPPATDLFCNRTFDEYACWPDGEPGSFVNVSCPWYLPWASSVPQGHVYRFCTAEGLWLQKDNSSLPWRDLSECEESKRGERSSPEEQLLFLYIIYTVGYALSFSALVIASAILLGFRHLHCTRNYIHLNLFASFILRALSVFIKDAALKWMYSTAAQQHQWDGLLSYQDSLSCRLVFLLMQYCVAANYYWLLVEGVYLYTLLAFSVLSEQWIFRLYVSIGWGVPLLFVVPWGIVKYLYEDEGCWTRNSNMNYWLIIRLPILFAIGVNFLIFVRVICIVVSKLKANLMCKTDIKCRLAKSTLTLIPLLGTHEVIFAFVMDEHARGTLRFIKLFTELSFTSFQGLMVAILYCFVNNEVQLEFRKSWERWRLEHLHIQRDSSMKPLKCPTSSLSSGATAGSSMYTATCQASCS
# GLP1R cytotox: cytotoxic in the GLP-1 receptor inverse agonist counter-screen; HEK293 cAMP-luciferase reporter cells, luminescence, 24 h; Potency, µM (titrated, usually from 38.3 µM), inactives show at the top dose activity change, negative = inhibition, usual class: inhibitors; actives 0.13% (n = 410,000); AID 624418;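 note: loss of luciferase light is scored as toxicity; % is set by controls: 0 for no effect and ±100 for the full control effect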
#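 MLSMR compounds, 24 hr on cells at 37 deg C/5% CO2; luminescence after luciferase reagent (12 min RT). Inhibition counted as the undesired cytotoxic outcome.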
# GCN5L2 inh: GCN5L2 (KAT2A) acetyltransferase inhibition | Q92830 | GCN5L2 HAT assay, ThioGlo1 CoA-SH fluorescence | Potency, µM (top dose mostly 58.9 µM), for the others: at the top dose activity change, negative = inhibition, most hits filed as inhibitors | actives 0.21% (n = 390,000) | AID 504327; note: % is set by controls: 0 for no effect and ±100 for the full control effect
#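 GCN5L2 (20 nM) in 50mM HEPES pH 7.5, 0.1mM EDTA, 0.01% Tween-20 preincubated 15 min with compounds at room temperature. Reaction started with H3(1-25) 75uM, acetyl-CoA 70uM, ThioGlo1 50uM; CoA-thiol fluorescence (Ex340/Em540) read at 0 and 20 min.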
# PTHR1 agonist: agonists of human PTHR1 parathyroid hormone receptor; Q03431; HEK293 GP2 PTHR1 cells, GloSensor cAMP luminescence, 1 h; Potency, µM (top dose mostly 115 µM), for the others: at the highest dose activation, most hits filed as activators; actives 0.075% (n = 410,000); note: nearly all actives have a fitted effect of over 55% in size
#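 HEK-293-derived GP2 cells expressing PTHR1 and a GloSensor cAMP reporter, 3,000/well, plated overnight, given luciferin plus IBMX (each 0.5 mM as added) for 1 h at 37 °C, then compound for 1 h at 37 °C. Luminescence was read after 15 min at room temperature.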
# RGS4 inhibitor: human RGS4 inhibition; P49798; Potency, µM (series often up to 114 µM), without a hit: top-dose activity change, negative = inhibition, usual class: inhibitors; actives 0.039% (n = 390,000); Transcreener GDP fluorescence polarization, RGS4-accelerated GTP hydrolysis; note: % is set by controls: 0 for no effect and ±100 for the full control effect; nearly all actives have a fitted effect of over 75% in size
# Target sequence (P49798 whole entry, looked up): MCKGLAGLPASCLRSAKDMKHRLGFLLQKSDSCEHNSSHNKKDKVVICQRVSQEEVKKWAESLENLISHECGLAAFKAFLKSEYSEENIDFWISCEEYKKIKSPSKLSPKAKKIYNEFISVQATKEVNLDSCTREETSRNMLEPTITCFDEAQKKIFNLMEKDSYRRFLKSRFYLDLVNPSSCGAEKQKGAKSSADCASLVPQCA
#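 MLSMR compounds (23 nl, pin-transferred) preincubated 10 min at room temperature with a 500nM (2x) first reagent, then RGS4 at 900nM (2x) plus Transcreener GDP mix added; fluorescence polarization (620/688 nm) read before and after 90 min at 30 °C.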
# GLP-1R inv ag: acts as inverse agonist at human GLP-1 receptor; HEK293 GLP-1R CRE-luciferase, luminescence, 24 h; GLP-1R form is constitutively active; Potency, µM (highest dose often 38.3 µM), for inactives: at the highest dose activity change, negative = inhibition, most hits filed as inhibitors; actives 1.6% (n = 410,000); note: % is set by controls: 0 for no effect and ±100 for the full control effect; nearly all actives have a fitted effect of over 55% in size
#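 qHTS in 1536-well format: reporter HEK293 cells expressing constitutive GLP-1R activity in DMEM + 10% Nu serum, 24 hr with compounds at 37 deg C, luminescence read after 12 min with detection reagent.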
# * = called active by the depositor; i = inactive; ? = inconclusive; / = no result shown; [ ] = remark or other dose. In the library only some 1.8% were active in any assay of this set; here they are far more common. Calls come from the whole dose curve; as a rule, active = well fitted curve in the direction sought with a large enough effect; inconclusive = small, poorly fitted or top-dose-only effect, or another doubt; inactive = no such curve, though single readings can be large; an effect the other way counts as inactive or inconclusive. Potency is the fitted concentration of half-maximal effect.
SMILES,GLP-1R agonist,GLP1R cytotox,GCN5L2 inh,PTHR1 agonist,RGS4 inhibitor,GLP-1R inv ag
C/C(=N\N(c1ccccc1)c1ccccc1)c1ccco1,-2.6%,9.3%,-2.0%,-44.0%,-44.6%,8.91µM*
Cc1ccc(S(=O)(=O)N(CC(=O)N2CCc3ccccc3C2)c2ccc(C)c(C)c2)cc1,/,-9.5%,1.7%,-2.1%,-11.7%,11.2µM*
CCCOc1cccc(C2C(C(=O)c3cc4ccccc4o3)=C(O)C(=O)N2c2cc(C)on2)c1 (stereo not given),-0.1%,3.0%,?,-26.8%,-35.0%,4.6%
Cn1c(/C=C/c2ccc(Br)cc2)c([N+](=O)[O-])c(=O)n(C)c1=O,0.2%,?,0.7%,-42.2%,-23.5%,4.47µM*
CCC[C@H]1CN(c2ccc(Br)cc2)C(=O)[C@@H]1CC(=O)Nc1ccc(OC)cc1,-1.9%,-7.5%,/,-72.9%,/,7.94µM*
O=C(Nc1ccccc1)/C(=C/c1cccnc1)NC(=O)c1ccccc1,2.3%,0.4%,-8.9%,i,-34.7%[56.9 µM],29.2%
CCOC(=O)c1cnc(-n2nc(C)cc2C)nc1NCc1ccc2c(c1)OCO2,-1.9%,?,2.1%,i,18.1%[11.4 µM],3.55µM*
COc1ccc2oc(C(=O)N3CCN(C(c4ccccc4)c4ccccc4)CC3)c(C)c2c1,10.5%,0.9%,-9.6%,i,-4.6%,5.62µM*
O=C(NCc1ccco1)Nc1nnc([C@H]2C[C@H](O)[C@@H](CO)O2)s1,0.6%,0.1%,/,5.1%,/,18.4%
Cc1ccc(N(CC(=O)N2CCc3ccccc32)S(=O)(=O)c2cccs2)cc1,0.4%,4.3%,3.2%,i,1.7%,10µM*
CC(C)C[C@H](NC(=O)[C@@H]1CCCN1C(=O)[C@H](Cc1ccccc1)NC(=O)[C@H](C)NC(=O)[C@H](CCC(=O)O)NC(=O)[C@H](C)NC(=O)[C@H](CO)NC(=O)[C@H](CCC(=O)O)NC(=O)[C@H](CC(=O)O)NC(=O)[C@H](CCC(=O)O)NC(=O)[C@H](C)NC(=O)CNC(=O)[C@H](CC(N)=O)NC(=O)[C@@H]1CCCN1C(=O)[C@H](Cc1ccc(O)cc1)NC(=O)[C@@H](NC(=O)[C@H](CCCCN)NC(=O)[C@@H](NC(=O)[C@@H]1CCCN1C(=O)[C@@H](N)CCCNC(=N)N)C(C)C)C(C)C)C(=O)N[C@@H](CCC(=O)O)C(=O)N[C@@H](Cc1ccccc1)C(=O)O,/,/,0.0%,/,/,/
CCCCNC(=S)Nc1ccc([N+](=O)[O-])cc1,-17.4%,?,0.6%,-38.6%,-41.5%,?
O=C(Nc1ccc(Cl)cc1)NC1CCCC1Cc1ccco1 (stereo not given),-7.1%,9.6%,-19.5%,-40.0%,-48.7%,5.62µM*
C=C1CC2(OC1=O)c1ccccc1CCc1ccccc12,-16.6%,10µM*,/,-39.7%,?,?
O=C1c2ccsc2SCCN1Cc1c(F)cccc1Cl,12.6%,1.4%,?,-38.3%,13.1%,12.6µM*
CC(=O)Nc1ccc(NC(=O)CSc2ccc3nnc(-c4cccnc4)n3n2)cc1,-2.9%,2.5%,-10.6%,i,-7.5%,6.7%
Cc1c(Cc2ccccc2)c(=O)oc2cc(OCC(=O)NCC3CCC(C(=O)O)CC3)ccc12 (stereo not given),-6.1%,1.5%,1.5%,i,-23.8%,2.5%
COc1cccc(/C=C/c2nc(C#N)c(NCC(C)C)o2)c1,0.2%,70.1%,?,-15.0%,19.8%,?
COc1ccc(CN2CCC(Oc3cc(C(=O)NC4CC4)ccc3OC)CC2)c(O)c1,-0.1%,-11.0%,-1.9%,-7.5%,5.1%,?
CCOc1ccccc1Nc1sc(C(=O)c2ccccc2)c(N)c1C(=O)Nc1ccc(F)cc1,/,1.3%,-3.4%,-25.3%,-18.6%,-17.2%
CCOc1ccccc1NC(=O)Nc1cccc(S(N)(=O)=O)c1,-27.6%,-21.0%,-1.1%,-25.5%,-24.2%,-29.3%
CCCCN(CC)CCCNC(=O)c1cc2c(=O)n(CC)c3ccccc3c2s1,7.3%,37.5%,18.0%,i,21.0%,2.82µM*
CCOc1ccc(NC(=O)Cn2cc(C(=O)c3ccc(C)c(C)c3)c(=O)c3cc4c(cc32)OCCO4)cc1,0.1%,2.2%,-4.7%,i,-5.0%,-4.7%
O=C(Nc1ccc(Cl)c(Cl)c1)Nc1nccs1,-5.1%,3.6%,1.7%,-33.1%,-10.5%,3.16µM*
CCN1C(=O)[C@H]2[C@@H](c3ccc(-c4cccc(Cl)c4)c(OC)c3)N[C@@](CC(C)C)(C(=O)OC)[C@H]2C1=O,-6.2%,-1.9%,-11.1%,-0.8%,-1.7%,7.94µM*
SMILES,GLP-1R agonist,GLP1R cytotox,GCN5L2 inh,PTHR1 agonist,RGS4 inhibitor,GLP-1R inv ag
CCc1ccc(N2C(=O)C(Cl)=C(N3CCCCCC3)C2=O)cc1,10.8%,4.7%,-2.1%,-11.0%,6.6%,10µM*
Cc1nn(Cc2ccc(Cl)cc2Cl)c(C)c1NC(=O)NC12CC3CC(CC(C3)C1)C2,-11.1%,-25.2%,-10.2%,-13.7%[57.5 µM],-23.0%[11.4 µM],5.01µM*
CCOc1ccc(NC(=O)CNc2cccc(S(=O)(=O)N3CCCCCC3)c2)cc1OCC,2.8%,-21.2%,-11.7%,-31.2%,-0.7%,10µM*
CC(=O)/C=C\c1cn(-c2ncc(C(F)(F)F)cc2Cl)c2ccccc12,-10.3%,-14.9%,-13.9%,-7.4%,-6.3%,?
Nc1ccc(C(=O)N/N=C/c2cn(Cc3cccc(F)c3)c3ccccc23)cc1,7.7%,3.7%,-16.8%,-29.2%,-25.8%,5.01µM*
CCOc1cc(/C=C2/C(=O)NN(c3cccc(Cl)c3)C2=O)ccc1O,-0.3%,-19.2%,-6.8%,-23.9%,?,?
CC(=O)NC(CCC(N)=O)C(=O)O (stereo not given),-0.5%,/,/,/,/,/
COCCN1C(=O)COc2ccccc2C1C(=O)Nc1c(C)cccc1C (stereo not given),-3.6%,4.8%,/,-13.4%,/,1.9%
C=CCC[C@H](Cc1ccc(F)cc1)C(=O)O[C@H](CNC(=O)[C@@H](CC=C)CC(=O)N(CCO)Cc1ccccc1)c1ccccc1,-2.2%,?,-19.7%,-52.5%,-13.8%,?
O=C(O)c1ccccc1NS(=O)(=O)c1cccc(NS(=O)(=O)c2cc(Br)ccc2Br)c1,1.0%,-2.4%,-6.0%,i,-42.3%,-9.0%
COc1cccc(CN2CCC2(C)C(=O)Nc2cccc(Oc3ccccc3)c2)c1F (stereo not given),19.6%,?,/,-16.5%,/,3.16µM*
COc1cc(C)ccc1OCCCn1c(-c2ccc(Cl)cc2)nc2ccccc2c1=O,/,-0.3%,-1.7%,i,-8.6%,5.6%
CC(C)(C)C1CCc2c(sc(NC(=O)c3cccs3)c2C(=O)N2CCCCC2)C1 (stereo not given),-15.1%,-0.4%,-11.4%,i,7.1%,3.55µM*
CCc1cccc(CC)c1NC(=O)CN1CCc2cc(OC)c(OC)cc2C1,/,/,13.5%,/,/,/
CC(C(=O)O)n1cc(C#N)c(=O)[nH]c1=O (stereo not given),8.5%,-2.7%,/,-2.7%,3.6%,-11.3%
